# Laboratory results taken from PubChem BioAssay (NCATS).
# Inconclusive results are not listed. Where a call stands in place of a potency, no number is given. Activity calls are given as the source filed them. Unless noted, the call rests on the fitted dose curve; in most records, active means well fitted curve in the direction sought with a large enough effect; inconclusive means small, poorly fitted or top-dose-only effect, or another doubt; inactive means no such curve, though single readings can be large; an effect the other way counts as inactive or inconclusive.
# How the values were obtained:
# [1] = Cytotoxicity counterscreen for inhibitors of SARS-CoV-2 cell entry (AID 1645845; calls by dose curve; further: nearly all actives have a fitted effect of over 50% in size; further: potency means the concentration at half of the fitted maximal effect)
# Outline: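 Expi293F/hACE2 cells seeded overnight; cpd pin-transferred in DMSO, 1 h preincubation, + media, 48 h 37 C 5% CO2; ATPLite 1step luminescence; normalized to cells and no cells.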
# [2] = Primary qHTS to identify inhibitors of SARS-CoV-2 cell entry (AID 1645846; calls by dose curve; further: nearly all actives have a fitted effect of over 45% in size); settings: activity change, negative = inhibition: at 57.1 µM (top of the series) unless noted
# Outline: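 Using luciferase-reporting pseudoviruses carrying Wuhan-Hu-1 spike, the screen tracks entry into stably ACE2-expressing cells over 48 hr. Activity is expressed relative to spike particles versus particles lacking any fusion protein.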
# CRL-7250 = normal cell line; test: qHTS assay to identify novel small-molecules to repurpose for Merkel cell carcinoma treatment (AID 1296009); settings: MCC and control cell lines, CellTiter-Glo viability, 72 h; series mostly up to 92 µM; further: nearly all actives have a fitted effect of over 60% in size
# Outline: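 qHTS format: cells treated with library compounds in DMSO across 8 (NPC) or 11 (MIPE) concentrations. Readout after 72 hr at 37 degree celsius was CellTiter-Glo luminescence.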
# [3] = P-glycoprotein substrates identified in KB-8-5-11 adenocarcinoma cell line, qHTS therapeutic library screen (AID 1346987); further: nearly all actives have a fitted effect of over 65% in size
# Outline: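 KB-8-5-11, a colchicine-selected P-gp-overexpressing KB-3-1 subline, was grown without colchicine for the assay. Cells were seeded at 500 cells/well, dosed in concentration-response and incubated 72 h at 37 degree C, 5% CO2. Viability was read by CellTiter-Glo luminescence.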
# [4] = test system: Zika virus NS2B-NS3 protease (unlinked complex); test: Primary screen GU Rhodamine qHTS for Zika virus inhibitors: Unlinked NS2B-NS3 protease assay (AID 1347159); further: nearly all actives have a fitted effect of over 60% in size
# Outline: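 Noncovalent NS2B hydrophilic domain/NS3 protease complex (25 nM final) in 10 mM Tris-HCl pH 8.0, 0.01% Tween 20, preincubated 15 min with compounds (up to 114 microM), then 1.5 microM Rhodamine110 substrate. Fluorescence change over 15 min fitted to 4-parameter Hill.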
# [5] = test system: Zika virus NS2B-NS3 protease (linked construct); test: Primary screen NINDS Rhodamine qHTS for Zika virus inhibitors (AID 1347160); further: nearly all actives have a fitted effect of over 55% in size
# Outline: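 Purified NS2B-NS3 protease with the NS2B hydrophilic domain joined by a flexible linker (25 nM) in 10 mM Tris-HCl pH 8.0, 0.01% Tween 20, preincubated 15 min at RT with compound; Rhodamine110 peptide substrate 1.5 µM; fluorescence change over 15 min; 4-parameter Hill fit.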
# [6] = biological target: Calcium and integrin-binding protein 1 (Homo sapiens) (UniProt Q99828); test: Primary qHTS for Identification of Calcium Integrin Binding Protein 1 (CIB1) Competitor (AID 1508620);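 further: GST tagged CIB1 binding a fluorescein labelled alphaIIb integrin peptide tracer; top concentration of the series differs between compounds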
# Chain of Calcium and integrin-binding protein 1 (Homo sapiens) (Q99828 whole entry, looked up): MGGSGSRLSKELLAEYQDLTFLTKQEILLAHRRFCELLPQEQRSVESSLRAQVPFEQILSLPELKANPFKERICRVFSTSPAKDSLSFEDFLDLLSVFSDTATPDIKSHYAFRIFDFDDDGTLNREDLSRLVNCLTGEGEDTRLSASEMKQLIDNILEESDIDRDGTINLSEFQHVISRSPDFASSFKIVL
# Outline: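 Fluorescence polarization competition: CIB1-GST (1 uM final) preincubated with compound 15 min at room temperature, then FITC-labeled alphaIIb peptide (100 nM final) added for another 15 min. Polarization read at Ex 480/Em 540.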
# [7] = Primary qHTS for inhibitors of nuclear receptor binding SET domain protein 2 (NSD2) in an isogenic RCH-ACV NSD2 p.E1099K mutant (9B) (AID 1645876); further: potency means the concentration at half of the fitted maximal effect; nearly all actives have a fitted effect of over 70% in size
# [8] = Primary qHTS for inhibitors of nuclear receptor binding SET domain protein 2 (NSD2) in an RCH-ACV wild type WT cells (2C) (AID 1645877); further: potency means the concentration at half of the fitted maximal effect; nearly all actives have a fitted effect of over 70% in size
# [9] = biological target: Glutathione peroxidase 1 (Homo sapiens) (UniProt P07203); test: Primary qHTS Assay for Inhibitors of Recombinant Selenoprotein Glutathione Peroxidase 1 (GPX1) (AID 1845191); further: nearly all actives have a fitted effect of over 65% in size
# Chain of Glutathione peroxidase 1 (Homo sapiens) (P07203 whole entry, looked up): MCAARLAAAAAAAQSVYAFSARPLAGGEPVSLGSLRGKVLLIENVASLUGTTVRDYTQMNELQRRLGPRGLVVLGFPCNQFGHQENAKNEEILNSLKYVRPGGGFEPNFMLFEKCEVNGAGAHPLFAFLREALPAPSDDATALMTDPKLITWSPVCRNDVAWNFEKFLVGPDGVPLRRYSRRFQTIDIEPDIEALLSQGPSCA
# Outline: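 Recombinant GPX1 (10 nM final) was preincubated with compound for 30 min at room temperature, then reacted with 1 mM GSH, 0.5 mM CHP, 0.5 mM NADPH and 100 nM glutathione reductase; NADPH fluorescence (340/450 nm) was read at 0 and 15 min.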
# [10] = biological target: Phospholipid hydroperoxide glutathione peroxidase GPX4 (Homo sapiens) (UniProt P36969); test: Primary qHTS Assay for Inhibitors of Recombinant Selenoprotein Glutathione Peroxidase 4 (GPX4) (AID 1845192); further: nearly all actives have a fitted effect of over 65% in size
# Chain of Phospholipid hydroperoxide glutathione peroxidase GPX4 (Homo sapiens) (P36969 whole entry, looked up): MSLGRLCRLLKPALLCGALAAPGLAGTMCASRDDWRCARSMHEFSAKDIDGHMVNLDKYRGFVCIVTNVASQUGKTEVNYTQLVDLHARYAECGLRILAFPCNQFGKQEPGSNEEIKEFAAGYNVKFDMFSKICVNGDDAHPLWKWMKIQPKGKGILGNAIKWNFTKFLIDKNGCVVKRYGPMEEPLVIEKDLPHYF
# Outline: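 GR-coupled readout: 100 nM GR, 1 mM GSH, 0.5 mM NADPH; NADPH fluorescence (ex 340/em 450 nm) read at t=0 and after 15 min RT. GPX4 200 nM, preincubated 30 min with compound; substrate 0.5 mM CHP.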
# [11] = biological target: Luciferin 4-monooxygenase (Photinus pyralis) (UniProt P08659); test: Primary firefly luciferase (FLuc) qHTS assay for identification of artifact compounds. (AID 1845220); settings: outcome: dose series up to 54.1 µM unless noted; further: nearly all actives have a fitted effect of over 60% in size
# Outline: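 In this counter-screen for luciferase artifacts, test compounds met substrate (10 uM each luciferin and ATP) before 10 nM enzyme started the reaction. Light output was measured 5 min later.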
# [12] = Primary fluorescence-based thiol-reactive (MSTI) qHTS assay for identification of artifact compounds. (AID 1845221);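 further: thiol-reactive compounds lower the probe fluorescence signal; nearly all actives have a fitted effect of over 65% in size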
# Outline: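 Thiol-reactive compounds detected by quenching of 4 uM MSTI fluorescence (525/598 nm) after 1 h room-temperature dark incubation in PBS pH 7.4, 2% DMSO. qHTS titration; percent inhibition Hill-fitted against Acetyl-MSTI/MSTI controls.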
# [13] = test system: Nanoluciferase (engineered Oplophorus gracilirostris luciferase); test: Primary Nanoluciferase (NLuc) qHTS assay for identification of artifact compounds. (AID 1845222);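 further: NLuc secreted into diluted conditioned medium of S16 cells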
# Outline: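 Using secreted nanoluciferase in S16 culture medium (0.22 um filtered, 1:55 dilution), compounds were preincubated 15 min at RT. Signal was generated with Nano-Glo reagent (1:100) over 5 min.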
# HeLa = test: Primary qHTS to identify gynecologic anti-cancer compounds using libraries of approved drugs and bioactive compounds (AID 1345084); settings: Gynecologic cancer cell panel viability, ATPlite luminescence, 48 h; series mostly up to 57.5 µM; further: nearly all actives have a fitted effect of over 55% in size
# Outline: (§1)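 Five-point cytotoxicity, 48 h drug exposure at 37 C, 5% CO2, on cells seeded 16 h beforehand. ATP content read by ATPlite luminescence.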
# JEG-3 = test: as above; settings: Gynecologic cancer cell panel viability, ATPlite luminescence, 48 h; series mostly up to 57.5 µM
# Outline: as §1
# [14] = biological target: Alpha-galactosidase (Coffea arabica) (UniProt Q42656); test: Counterscreen for Glucocerebrosidase Inhibitors: qHTS Assay for Coffee Bean alpha-Galactosidase at pH 4.5 (AID 957)
# Chain of Alpha-galactosidase (Coffea arabica) (Q42656 whole entry, looked up): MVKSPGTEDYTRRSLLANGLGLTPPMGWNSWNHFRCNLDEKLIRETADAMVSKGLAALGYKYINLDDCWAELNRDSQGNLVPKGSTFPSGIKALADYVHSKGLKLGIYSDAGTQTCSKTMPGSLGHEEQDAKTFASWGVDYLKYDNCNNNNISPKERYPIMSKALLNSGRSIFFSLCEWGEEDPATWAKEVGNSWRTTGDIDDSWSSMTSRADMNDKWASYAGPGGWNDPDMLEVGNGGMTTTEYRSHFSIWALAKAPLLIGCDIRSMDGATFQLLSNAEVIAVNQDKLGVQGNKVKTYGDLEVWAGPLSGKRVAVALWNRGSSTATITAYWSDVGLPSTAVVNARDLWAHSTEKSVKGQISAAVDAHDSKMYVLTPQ
# Outline: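 Coffee bean enzyme (2 nM) with 80 uM 4-methylumbelliferyl alpha-D-galactopyranoside in 50 mM citric acid, 0.005% Tween-20, pH 4.5, 20 min at room temperature; compounds 0.7 nM–77 uM. Stopped at pH 10, fluorescence 365/440 nm; AC50 from Hill fits.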
# [15] = biological target: Alpha-galactosidase (Coffea arabica) (UniProt Q42656); test: Counterscreen for Glucocerebrosidase Inhibitors: qHTS Assay for Coffee Bean alpha-Galactosidase at pH 5.9 (AID 998)
# Outline: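 Green coffee bean enzyme (2 nM final) was incubated with compounds (0.7 nM–77 uM) and 4-methylumbelliferyl alpha-D-galactopyranoside (80 uM) in citrate buffer pH 5.9, 20 min at room temperature. High-pH stop; fluorescence 365/440 nm; AC50 from Hill fits.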
# [16] = Validation screen for inhibitors of Lassa infection (AID 463096; calls by dose curve)
# [17] = Inducers of the Endoplasmic Reticulum Stress Response (ERSR) in human glioma: Validation (AID 504836)
# Outline: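 Stably transfected U87-MG human glioma cells carrying a GRP78-based luminescent sensor were seeded at 1000 cells/well, pin-dosed with compounds and incubated 16 h. Luciferase reagent was then added, and end-point luminescence was read after 10 min at room temperature.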
smiles,measurement,setting,value
N#Cc1cccc(-c2c[nH]c3ncnc(N4CCOCC4)c23)c1,Potency,[1],inactive
same,Potency,[2],inactive
same,Potency,CRL-7250,inactive
CCNCc1nc2c(N)nc3ccccc3c2n1CC(C)(C)O,Potency,[1],inactive
same,"activity change, negative = inhibition",[2],-33.4%
same,Potency,CRL-7250,inactive
c1cc(-c2cnn3cc(-c4ccc(N5CCNCC5)cc4)cnc23)c2cccnc2c1,Potency,[1],inactive
same,Potency,[2],inactive
same,Potency,CRL-7250,inactive
CCN(c1cc(C#CCN2CCOCC2)cc(C(=O)NCc2c(C)cc(C)[nH]c2=O)c1C)C1CCC(N(C)CCOC)CC1 (centres undefined),Potency,[1],inactive
same,Potency,[2],inactive
same,Potency,CRL-7250,inactive
Cc1c(F)cc(C(=O)NC2CC2)cc1-c1ccc(C(=O)NCC(C)(C)C)cn1,Potency,[1],inactive
same,Potency,CRL-7250,inactive
CC1=CC2/C=C(\C)CCC(O)C(O)C(O)CC(=O)C23C(=O)NC(CC(C)C)C3C1C (centres undefined),Potency,[3],inactive
same,Potency,[4],inactive
same,Potency,[5],inactive
same,Potency,[6],inactive
same,Potency,[7],4.47 µM (active)
same,Potency,[8],3.17 µM (active)
same,Potency,[9],inactive
same,Potency,[10],inactive
same,outcome,[11],inactive [at 25.7 µM]
same,Potency,[12],inactive
same,Potency,[13],inactive
same,Potency,HeLa,inactive
same,Potency,JEG-3,inactive
O=C(CCc1ccc(O)cc1)c1c(O)cc(O)cc1O,outcome,[14],inactive
same,outcome,[15],inactive
same,Potency,[16],inactive
same,outcome,[17],inactive
same,Potency,[1],inactive
same,"activity change, negative = inhibition",[2],-19.9%
same,Potency,CRL-7250,inactive
Cn1nccc1Nc1nccc(-c2ccn([C@H](CO)c3ccc(Cl)c(F)c3)c(=O)c2)n1,Potency,[1],11.2 µM (active)
same,Potency,CRL-7250,inactive
CS(=O)(=O)c1ccc(Oc2cc(F)cc(C#N)c2)c2c1[C@H](O)C(F)(F)C2,Potency,[1],inactive
same,Potency,[2],inactive
same,Potency,CRL-7250,inactive
